Source: PubChem BioAssay (NCI)
The panel holds about 83,000 compounds, 20% with a hit somewhere; the sample as a whole holds those more often.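 Each cell line was grown in a 96-well plate and treated with one concentration of compound for 48 hours. Values below 10 were considered active.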 A number with no mark means an inactive call. Active and inactive are the calls of the source.

Key:
Assay in all cases: NCI-60 one-dose screen, 48 h (100 = growth as untreated, 0 = no growth, -100 = all killed)
Conditions in all cases: 10 µM unless noted
HCT-15 colon = system: HCT-15 colon
HT29 colon = system: HT29 colon
SNB-75 CNS = system: SNB-75 CNS
SNB-19 CNS = system: SNB-19 CNS
U251 CNS = system: U251 CNS
PC-3 prostate = system: PC-3 prostate
SK-MEL-5 melanoma = system: SK-MEL-5 melanoma
UACC-62 melanoma = system: UACC-62 melanoma
LOX IMVI melanoma = system: LOX IMVI melanoma
SK-MEL-28 melanoma = system: SK-MEL-28 melanoma
SK-MEL-2 melanoma = system: SK-MEL-2 melanoma
EKVX NSCLC = system: EKVX NSCLC
SN12C renal = system: SN12C renal
UO-31 renal = system: UO-31 renal
TK-10 renal = system: TK-10 renal
ACHN renal = system: ACHN renal
CAKI-1 renal = system: CAKI-1 renal
A498 renal = system: A498 renal
CCRF-CEM leukemia = system: CCRF-CEM leukemia
MOLT-4 leukemia = system: MOLT-4 leukemia

| Structure (SMILES) | growth (HCT-15 colon) | growth (HT29 colon) | growth (SNB-75 CNS) | growth (SNB-19 CNS) | growth (U251 CNS) | growth (PC-3 prostate) | growth (SK-MEL-5 melanoma) | growth (UACC-62 melanoma) | growth (LOX IMVI melanoma) | growth (SK-MEL-28 melanoma) | growth (SK-MEL-2 melanoma) | growth (EKVX NSCLC) | growth (SN12C renal) | growth (UO-31 renal) | growth (TK-10 renal) | growth (ACHN renal) | growth (CAKI-1 renal) | growth (A498 renal) | growth (CCRF-CEM leukemia) | growth (MOLT-4 leukemia) |
| --- | --- | --- | --- | --- | --- | --- | --- | --- | --- | --- | --- | --- | --- | --- | --- | --- | --- | --- | --- | --- |
| COc1ccc(-c2nn(-c3ccc(S(C)(=O)=O)cc3)cc2/C=N/O)cc1 | 103% | 106% | 127% | 105% | 106% | 102% | 98.7% | 96.6% | 102% | 96.1% | 109% | 104% | 98.9% | 97% | 124% | 95.3% | 111% | 116% | 99.6% | 103% |
| COC(=O)/C=C/c1c(C2(C)NC(=O)c3ccccc3N2)c(=O)oc2ccc(Cl)cc12 (stereo not given) | 91.4% | 96% | 74% | 90.7% | 88% | 89.2% | 91.4% | 75.4% | 97% | 97.6% | 93.7% | 88.3% | 87.9% | 67.8% | 108% | 87.4% | 78.2% | 59.3% | 101% | 101% |
| CS(=O)(=O)Nc1cc(-c2ccc3ncc(C#N)c(NCc4ccccc4O)c3c2)cnc1Cl | 8.71% (active) | 15.5% | 32.3% | 11.9% | 13.6% | 9.68% (active) | -90.3% (active) | -25.3% (active) | -34.5% (active) | 5.12% (active) | -38.3% (active) | 4.89% (active) | 17.1% | 3.5% (active) | -6.17% (active) | 12.4% | -1.29% (active) | -41% (active) | 19.9% | -0.509% (active) |
| NC(=O)c1c(NC(=O)c2ccc(F)cc2F)sc2c1CCC(=O)C2 | 11.8% | 59.8% | 66.8% | 59.3% | 32.4% | 16.3% | 64.6% | 22.6% | 22.6% | 37% | 102% | 73.6% | 72.9% | 29.3% | 61.9% | 7.96% (active) | 33.9% | 100% | 18.3% | 40.6% |
| CCCn1cnc2c(c1=N)C(c1ccc(F)cc1)c1sc3c(C)cccc3c1O2 (stereo not given) | 18.5% | 57% | -4.36% (active) | 22.4% | 24.4% | 33.4% | 24.8% | 27.7% | 28.8% | 45.1% | 52.8% | 37.1% | 61.9% | 32.8% | 70.9% | 35.5% | 28.6% | -19.9% (active) | -3.84% (active) | 40% |
| COc1ccc(C(=O)Nc2ncc(Cc3ccccc3Cl)s2)cc1 | 9.87% (active) | -16.6% (active) | 28.8% | 23.7% | 14.6% | 29.7% | 2.6% (active) | 35.7% | 1.15% (active) | 64% | -1.02% (active) | 41.7% | 32.7% | 38.1% | 64.3% | 32.5% | 36.4% | -8.09% (active) | 18.7% | 13.8% |
| COc1ccc(-c2nc3cccc(O)c3c(=O)n2Cc2ccccc2)cc1COc1ccc(NC(C)=O)cc1 | 12.5% [3 µM] | 55.9% [3 µM] | 44.8% [3 µM] | 42% [3 µM] | 30% [3 µM] | 36.5% [3 µM] | 29.4% [3 µM] | 37.3% [3 µM] | 2.67% [3 µM] (active) | 55.4% [3 µM] | 86.8% [3 µM] | 79.5% [3 µM] | 62.3% [3 µM] | 74.2% [3 µM] | 69.4% [3 µM] | 36.2% [3 µM] | 57% [3 µM] | 70.5% [3 µM] | 41.6% [3 µM] | 15.4% [3 µM] |
| CN1CCN(Cc2ccc(NC(=O)c3cncc(C#Cc4cnc5ccc(N6CCN(C)CC6)nn45)c3)cc2C(F)(F)F)CC1 | -57% (active) | -41.6% (active) | -68.9% (active) | -29.3% (active) | -96.7% (active) | -18.6% (active) | 90.5% | 92.2% | -93.1% (active) | 82% | 56.4% | -84.9% (active) | 15.7% | 20.1% | 59% | -98.1% (active) | -95.3% (active) | 43.7% | -2.14% (active) | -26.2% (active) |
| O=C(CCC(=O)N1CCOCC1)OCCCCCCSc1ccc([N+](=O)[O-])c2nonc12 | -67.4% (active) | -34.2% (active) | 36.4% | 25.1% | -29.8% (active) | 2.96% (active) | 27.9% | -64.6% (active) | -82.2% (active) | -36.9% (active) | -40.6% (active) | 1.52% (active) | -74.7% (active) | -84.2% (active) | 13.4% | -97.7% (active) | -31.2% (active) | 12.8% | -5.49% (active) | -2.71% (active) |
| CC(=O)N1N=C(c2cccc(-n3cccc3)c2)CC1c1cccc(F)c1 (stereo not given) | 92.8% | 100% | 104% | 88.5% | 93.4% | 84.9% | 98.7% | 81% | 95.5% | 103% | 103% | 95.7% | 97.1% | 75.4% | 123% | 101% | 86.5% | 101% | 94.4% | 90.3% |
| N#Cc1c(NC(=O)c2cccc(C(F)(F)F)c2F)sc2c1CCC(=O)C2 | -49.6% (active) | 4.38% (active) | -66.3% (active) | 15.4% | 0.119% (active) | -43.9% (active) | -91.1% (active) | -56.6% (active) | -8.55% (active) | -71.8% (active) | 5.28% (active) | 5.47% (active) | 7.61% (active) | -99.7% (active) | 24.1% | -95.5% (active) | -83.5% (active) | -8.37% (active) | 7.8% (active) | -0.731% (active) |
| Fc1ccc(-c2cc3nc(C(Cl)Cl)nc(-c4ccc(F)cc4)n3n2)cc1 | 8.52% (active) | -6.96% (active) | -11.6% (active) | 1.89% (active) | -39.8% (active) | 16.8% | 76.5% | 44% | 55.7% | -5.14% (active) | 108% | 7.26% (active) | 49.2% | 29.3% | 13.2% | -41.1% (active) | -18.3% (active) | -53.1% (active) | 33.1% | 12.4% |
| COc1cc(OC)c(/C=C/S(=O)(=O)Cc2ccc(OC)c(NCC(=O)NO)c2)c(OC)c1 | 12.9% | 5.84% (active) | 27.6% | 18.5% | 13.4% | 22.7% | -30.6% (active) | 12.4% | 8.14% (active) | 56.8% | 51.1% | 34.4% | 19.2% | 35.4% | 65% | 27.9% | 25.7% | -11.7% (active) | 14.8% | 16.5% |
| NC(N)=Nc1ccc(Oc2cccc(Nc3cccc(C(F)(F)F)c3)c2)cn1 | -64.9% (active) | 14.6% | 33.5% | 1.17% (active) | -62.7% (active) | -74.8% (active) | 31.4% | -16.2% (active) | -90.3% (active) | 31.5% | 64.8% | 2.37% (active) | -13.7% (active) | 42.8% | 70% | 37.8% | 27.2% | 18.1% | -9.05% (active) | 0.007% (active) |
